Data taken from PubChem BioAssay (NCI).
This is part of a sample that, as a whole, favours compounds with a hit. Of some 83,000 tested, about 20% had one in any assay.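 In brief: 96-well plates, 48 h treatment, single concentration, percent growth endpoint.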 Unmarked numbers belong to inactive results. Calls of active or inactive are those of the source. The calls were made as follows: active = growth percent below 10; inactive = the rest.

What was measured:
Experiment in all cases: NCI-60 one-dose screen, 48 h (100 = growth as untreated, 0 = no growth, -100 = all killed)
Conditions in all cases: 10 µM unless noted
[1] = tested on: NCI-H23 lung
[2] = tested on: NCI-H226 lung
[3] = tested on: NCI-H322M lung
[4] = tested on: HOP-62 NSCLC
[5] = tested on: NCI-H460 lung
[6] = tested on: NCI-H522 lung
[7] = tested on: A549/ATCC NSCLC
[8] = tested on: 786-0 renal
[9] = tested on: COLO 205 colon
[10] = tested on: DU-145 prostate
[11] = tested on: K-562 leukemia
[12] = tested on: MALME-3M melanoma
[13] = tested on: MDA-MB-231 breast
[14] = tested on: RXF 393 renal
[15] = tested on: SF-268 CNS
[16] = tested on: SF-295 CNS
[17] = tested on: SF-539 CNS
[18] = tested on: UACC-257 melanoma
[19] = tested on: M14 melanoma
[20] = tested on: HOP-92 NSCLC

Row | SMILES | growth [1] | growth [2] | growth [3] | growth [4] | growth [5] | growth [6] | growth [7] | growth [8] | growth [9] | growth [10] | growth [11] | growth [12] | growth [13] | growth [14] | growth [15] | growth [16] | growth [17] | growth [18] | growth [19] | growth [20]
1 | Cc1cnc(C(=O)NNc2nc3sc4c(c3c(=O)n2C)C(C)CCC4)cn1 (configuration not stated) | 5.46% (active) | -1.53% (active) | 9.91% (active) | -39.1% (active) | 4.18% (active) | -9.87% (active) | -5.22% (active) | 0.305% (active) | 0.0868% (active) | 7.49% (active) | 6.51% (active) | -22.3% (active) | -3.01% (active) | -12.6% (active) | 5.92% (active) | 8.03% (active) | -21.1% (active) | -11.3% (active) | -15.7% (active) | –
2 | O=Cc1ccc([N+](=O)[O-])s1 | 93.2% | 105% | 98.4% | 105% | 106% | 101% | 95.2% | 108% | 107% | 110% | 75.4% | 115% | 85.2% | 123% | 96.6% | 107% | 86.5% | 97.3% | 92% | –
3 | C=C(CNCCc1ccc(O)cc1)[C@@H]1CC[C@]2(CO)CC[C@]3(C)[C@H](CC[C@@H]4[C@@]5(C)CCC(NCCO)C(C)(C)[C@@H]5CC[C@]43C)[C@@H]12 (some centres not stated) | -33.5% (active) | 81.5% | -24.5% (active) | -68.7% (active) | -87.4% (active) | -67.2% (active) | -39% (active) | -92.1% (active) | -68.5% (active) | -31% (active) | -49% (active) | -90.6% (active) | -77.6% (active) | -90.3% (active) | -62.4% (active) | -80.8% (active) | -97.3% (active) | -77.9% (active) | -89.3% (active) | –
4 | O=C1/C(=C/c2ccc(Cl)cc2)COc2ccc(O)c(O)c21 | 42.3% | 90.6% | 37.5% | -22.7% (active) | 31.1% | – | 42.9% | -80.8% (active) | 27.7% | 21.4% | 13.1% | 7.38% (active) | -17.8% (active) | 9.7% (active) | -0.809% (active) | 77.1% | -76% (active) | 10.1% | 30.9% | -5.33% (active)
5 | COc1ccc2[nH]cc(-c3nc(-c4c[nH]c5ccncc45)cs3)c2c1 | 76.6% | 93.3% | 67.6% | 27.6% | -20.7% (active) | -18.8% (active) | 24% | -86% (active) | -62.8% (active) | 32.9% | -37.9% (active) | -77.5% (active) | -35% (active) | -0.983% (active) | 65.3% | -57.1% (active) | -83.4% (active) | 82% | -74% (active) | –
6 | CCOC(=O)c1[nH]c(=O)c2c(C)nc(-c3ccccc3)cc2c1O | 105% | 93% | 118% | 124% | 102% | 92.7% | 101% | 112% | 117% | 112% | 110% | 136% | 78.8% | 112% | 106% | 110% | 106% | 106% | 104% | –
7 | Cc1cc2c(O)c(-c3cc(Cl)ccc3Cl)c3sc(=O)oc3c2cc1C | 44.2% | 58% | 89.8% | 87.8% | 34.4% | 26.4% | 60.2% | 83.8% | 112% | 69.5% | 28.3% | 100% | 77.3% | 86% | 65% | 72.5% | 89.9% | 60.8% | 81.1% | –
8 | COc1cc(-c2cc(-c3ccc(N(C)C)cc3)nc(N3CCC(O)CC3)c2C#N)cc(OC)c1OC | 3.6% (active) | -6.93% (active) | 25.8% | 41.4% | -27.9% (active) | – | 11.5% | -3.55% (active) | -17.2% (active) | 33% | 1.74% (active) | -45.3% (active) | -50.9% (active) | -5.34% (active) | 22.1% | -44.3% (active) | -0.969% (active) | -51.8% (active) | -69.3% (active) | -25% (active)
